In PubChem BioAssay AID1053124 (Broad Institute, 2014):
Results with a measured potency or affinity are listed apart. Activity calls are given as the source filed them.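 How the source made its calls: active means cell killing whose fitted half-effect concentration is at most twice the top valid dose tested; inconclusive means flat curve with 30 to 70% killing, or a poor fit; inactive means effect in the rising direction, plus the rest.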

Test: viability loss in A549 lung cells – cell-based, ATP luminescence, cherry-pick, set 2, cytotoxicity control, dose response (AID 1053124)
Settings: ATP luminescence (CellTiter-Glo), 72 h; series mostly up to 26 µM

Structure (SMILES)	outcome
Cc1c(C(=O)NCc2ccc3c(c2)OCCO3)sc(=O)n1Cc1ccccc1F	inactive
Cn1cnc(S(=O)(=O)Nc2ccc(OC(F)(F)F)cc2)c1	inactive
Cc1ccc(-n2c(C)cc(/C=N/NC(=O)Cn3c4ccccc4c(=O)c4ccccc43)c2C)cc1	inactive
CCCOc1c(Br)cc(C2C3=C(CCCC3=O)N(C)C3=C2C(=O)CCC3)cc1OC	inactive
S=C(NCC1CCCO1)N1CCN(Cc2ccccc2Cl)CC1 (centres undefined)	inactive
COc1ccc(Cn2nnnc2C(CC(C)C)N2CCC(C(N)=O)CC2)cc1 (centres undefined)	inactive
CC(=O)c1sc(N/N=C\c2ccc(N(C)C)cc2)nc1C	inactive
COc1ccc(C2C3=C(CCCC3=O)N(CC(=O)O)C3=C2C(=O)CCC3)cc1	inactive
Cc1nc2ccc(S(=O)(=O)Nc3ccc(-c4nc5cccnc5s4)cc3)cc2s1	inactive
CCn1c(=N)c(S(=O)(=O)c2ccccc2)cc2c(=O)n3ccccc3nc21	inactive
Cc1ccc(S(=O)(=O)CCC(=O)OCC(=O)Nc2cccc(S(=O)(=O)N3CCCCC3)c2)cc1	inactive
O=C(O)c1cccc(Nc2nc(-c3cc4ccccc4oc3=O)cs2)c1	inactive
CCNc1nc2nc3ccc(C)cn3c(=O)c2cc1C(=O)NCC1CCCO1 (centres undefined)	inactive
O=C(CCCn1c(=O)c2sccc2n(Cc2cc(=O)n3ccccc3n2)c1=O)NCc1ccco1	inactive
O=C(Cc1csc(-c2ccccc2)n1)NCc1ccccc1F	inactive
CN1CCc2c(sc(NC(=O)Cc3ccccc3)c2C#N)C1	inactive
Cc1cccn2c(=O)c3cc(C(N)=S)c(=N)n(CCCOC(C)C)c3nc12	inactive
N#Cc1ccc(OCC(=O)OCC(=O)N2CCc3ccccc32)cc1	inactive
COc1ccc(CNC(=O)c2sc(=O)n(Cc3ccc(C)cc3)c2C)cc1OC	inactive
CCOCCCNC(=S)N1CCCN(c2nc3cc(C)c(C)cc3cc2C#N)CC1	inactive

Structure (SMILES)	outcome
O=c1oc2c(CN3CCN(CCO)CC3)c(O)ccc2cc1-c1ccccn1	inactive
CC(C)C(=O)Nc1sc2c(c1C(N)=O)CCN(Cc1ccccc1)C2	inactive
COc1ccccc1/C=N/Nc1nc(C)cc(=O)[nH]1	inactive
CCNC(=O)c1cc2c(=O)n3cccc(C)c3nc2n(Cc2ccc(C)cc2)c1=N	inactive
CCN(CC)c1ccc2cc(C#N)c(=O)oc2c1	inactive
O=C(O)c1ccc(N2N=C(c3ccccc3)CC2c2ccccc2)cc1 (centres undefined)	inactive
CCOC(=O)c1c(NC(=O)CSc2ncccn2)sc2c1CCN(Cc1ccccc1)C2	inactive
O=C1CCc2cc(S(=O)(=O)NC(Cc3ccccc3)C(=O)NCCC3=CCCCC3)ccc2N1 (centres undefined)	inactive
CC(=O)Oc1ccc(C(=O)Nc2cc(C)on2)cc1	inactive
CC(C)(C)[C@H]1CCC(=O)N([C@H](CSc2ccccc2)Cc2ccccc2)CC1	inactive
COc1ccccc1OCc1ccc(C(=O)N(C)c2ccccc2)o1	inactive
N#CC1=C(N)OC2=C(C(=O)CCC2)C1c1cc2c(cc1Br)OCO2 (centres undefined)	inactive
C=Cc1ccc(Cn2c(C)c(C(=O)NCc3cccc(C)c3)sc2=O)cc1	inactive
CC(C)OCCCn1c(=N)c(C(N)=S)cc2c(=O)n3ccccc3nc21	inactive
Cc1c(C(=O)NCc2cccc(C(F)(F)F)c2)sc(=O)n1Cc1ccc(C(=O)N(C)C)cc1	inactive
Cc1cc(C)nc(SCC(=O)Nc2ccc(S(=O)(=O)Nc3onc(C)c3C)cc2)n1	inactive
CCN(c1ccccc1)S(=O)(=O)c1ccc(OC)c(NC(=O)CN(C)C)c1	inactive
CSCCC1(C(=O)O)NC(c2ccccc2O)C2C(=O)N(C(C)C)C(=O)C21 (centres undefined)	inactive
CCOc1ccc(NC(=O)CN(C)C(=O)CCCNC(=O)c2ccc(Cl)cc2)cc1OCC	inactive
